Drawing on PubChem BioAssay (NCATS), this text covers Potency and activity change, negative = cytotoxicity for 31 molecules.

Results filed as inconclusive are left out. Entries that show only a call come without a potency. The source made the active and inactive calls. Calls come from the whole dose curve; as a rule, active = well fitted cell-killing curve with a large enough effect; inconclusive = small, poorly fitted or top-dose-only effect, or effect the other way; inactive = flat fitted curve, though single readings scatter.
Potency is the fitted concentration of half-maximal effect.

This test concerns CAOV3. Description: Primary qHTS to identify gynecologic anti-cancer compounds using libraries of approved drugs and bioactive compounds (AID 1345084). Note: nearly all actives have a fitted effect of over 55% in size. To be noted: Gynecologic cancer cell panel viability, ATPlite luminescence, 48 h; series mostly up to 57.5 µM. The method, boiled down: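 Luminescence from the ATPlite ATP-monitoring reagent indicates viable cell number; lower signal means cytotoxicity. Cells received compound 16 h after seeding and were exposed for 48 h across five concentrations.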
For `CN1Cc2c(N)cccc2C(c2ccccc2)C1` (stereo unspecified), the Potency result was “inactive”.

Take `C(#Cc1cccc(CN2CCOCC2)c1)CCN1CCCCC1`: the Potency result was “inactive”.

On to `C/C=C(\C)C(=O)O[C@H]1[C@H](O)[C@]2(COC(C)=O)[C@H](O)C[C@]3(C)C(=CCC4[C@@]5(C)CC[C@H](O[C@@H]6O[C@H](C(=O)O)[C@@H](O[C@@H]7O[C@H](CO)[C@@H](O)[C@H](O)[C@H]7O)[C@H](O)[C@H]6O[C@@H]6O[C@H](CO)[C@@H](O)[C@H](O)[C@H]6O)[C@](C)(CO)C5CC[C@]43C)[C@@H]2CC1(C)C` (stereo partly specified), for which the activity change, negative = cytotoxicity was -14.1% [at 11.6 µM] (inactive).

In the case of `C[C@]12C=CC(=O)C=C1CC[C@@H]1[C@@H]2[C@@H](O)C[C@@]2(C)[C@H]1CC[C@]2(O)C(=O)COC(=O)CCC(=O)O`, the Potency entry is “inactive”.

Regarding `CC1=C2[C@@H]([C@H](C)CC[C@H]2/C=C(\C)C(=O)O)[C@H](O)C1`, the Potency result is “inactive”.

For `CC(=O)c1c(C)cc(O[C@@H]2O[C@H](CO)[C@@H](O)[C@H](O)[C@H]2O)cc1O`, the Potency result was “inactive”.

Take `OC[C@H]1O[C@@H](OCCc2ccc(O)cc2)[C@H](O)[C@@H](O)[C@@H]1O`: the Potency entry was “inactive”.

`C[C@@H]1C[C@H]2[C@@H]3CCC4=CC(=O)C=C[C@]4(C)[C@@]3(F)[C@@H](O)C[C@]2(C)[C@@]1(O)C(=O)COP(=O)(O)O`: the Potency result was “inactive”.

With `CC(=O)N1CCN(NC(=O)c2ccc(F)cc2)CC1`, the Potency entry is “inactive”.

Turning to `NC(Cc1c[nH]c2ccccc12)C(=O)NC(CCC(=O)O)C(=O)O` (stereo unspecified), the Potency result is “inactive”.

Turning to `CC[C@H](/C=C/[C@@H](C)[C@H]1CC[C@H]2[C@@H]3CC=C4C[C@@H](O)CC[C@]4(C)[C@H]3CC[C@]12C)C(C)C`, the activity change, negative = cytotoxicity was 7.88% [at 6.55 µM] (inactive).

As for `CCOc1ccc(C(Nc2ccccn2)c2ccc3ccc(C)nc3c2O)cc1C` (stereo unspecified), the Potency entry is “inactive”.

Turning to `COc1cc(C2Oc3c(OC)cc(/C=C/C(=O)OC[C@H]4O[C@@H](OC(C)(C)C(=O)O)[C@H](O)[C@@H](O)[C@@H]4O)cc3C2CO)ccc1O` (stereo partly specified), the Potency result was “inactive”.

Regarding `COC1=CC(=O)C[C@@H](C)[C@]12Oc1cc(OC)cc(OC)c1C2=O`, the Potency result was “inactive”.

In the case of `COc1c(C)c(OCC=C(C)C)cc2c1C(=O)NC2=O`, the Potency result is “inactive”.

`C[C@]12CCC(=O)C=C1[C@@H](O)C[C@@H]1[C@@H]2[C@@H](O)C[C@@]2(C)[C@H]1CC[C@]2(O)C(=O)CO`: the Potency result was “inactive”.

On to `Cn1c(=O)cc(N2CCCC(N)C2)n(Cc2ccccc2C#N)c1=O` (stereo unspecified), for which the Potency entry was “inactive”.

With `CC(=O)O[C@H]1C[C@@H]2[C@]3(CC[C@]4(C)[C@@H](C5(C)CCC(C(C)(C)O)O5)[C@@H](O)C[C@@]24C)C[C@@]32CC[C@H](O[C@@H]3OC[C@@H](O)[C@H](O)[C@H]3O)C(C)(C)[C@H]12` (stereo partly specified), the Potency result is “inactive”.

Take `COc1cc(C[C@H]2COC(=O)[C@@H]2Cc2ccc(O)c(OC)c2)ccc1O`: the Potency result was “inactive”.

`CCC(=O)NS(=O)(=O)c1ccc(-c2c(-c3ccccc3)noc2C)cc1`: the Potency result is “inactive”.

On to `C=CC(C)(O)CO[C@@H]1O[C@H](CO)[C@@H](O)[C@H](O)[C@H]1O` (stereo partly specified), for which the Potency entry was “inactive”.

On to `Clc1ccc(CN[C@H]2CCN(c3ncc(Br)cn3)C2)c(Cl)c1`, for which the Potency result is “inactive”.

On to `CC(C)C(=O)c1cn(CC(=O)COc2ccc(Oc3ccccc3)cc2)c2ccc(C(=O)O)cc12`, for which the Potency result is “inactive”.

Consider `CC(C)C1=CC2=CCC3[C@](C)(CCC[C@@]3(C)C(=O)O)C2CC1O` (stereo partly specified), for which the Potency result was “inactive”.

As for `CC[C@H]1OC(=O)C[C@@H](O)[C@H](C)[C@@H](O[C@@H]2O[C@H](C)[C@@H](O)[C@H](N(C)C)[C@H]2O)[C@@H](CCN2C[C@H](C)C[C@H](C)C2)C[C@@H](C)C(=O)/C=C/C(C)=C/[C@@H]1CO[C@@H]1O[C@H](C)[C@@H](O)[C@@H](OC)[C@H]1OC`, the Potency result was “inactive”.

Consider `CC(C)NC[C@H](O)COc1ccc(CCOCC2CC2)cc1`, for which the Potency entry was “inactive”.

Turning to `CC(=O)OC(C)OC(=O)C(C)c1ccc(-c2ccccc2)c(F)c1` (stereo unspecified), the Potency result was “inactive”.

In the case of `C=C1C(=O)O[C@H]2[C@H]1[C@@H](OC(=O)C(C)CO)C[C@@]1(C)[C@H](O)CCC(=O)[C@H]21` (stereo partly specified), the Potency result is “inactive”.

As to `CCC(C)(O)C(O)C(=O)OCc1ccc(O[C@@H]2O[C@H](CO)[C@@H](O)[C@H](O)[C@H]2O)c(OC)c1` (stereo partly specified), the Potency entry is “inactive”.

As for `NS(=O)(=O)OC[C@@H]1C[C@@H](n2ccc3c(N[C@H]4CCc5ccccc54)ncnc32)C[C@@H]1O`, the Potency is 0.631 µM (active).

Take `COc1ccc(C[C@H](N)C(=O)N[C@H]2[C@@H](O)[C@H](n3cnc4c(N(C)C)ncnc43)O[C@@H]2CO)cc1`: the Potency was 1.12 µM (active).
